This is an account of results in PubChem BioAssay AID686979 (National Center for Advancing Translational Sciences (NCATS), 2013).

Each structure is given as a SMILES string. Among all 420,000 compounds or so, about 50,000 (12%) were called active. Where a call stands in place of a potency, no number is given. Another 26% or so got no clear call; they are omitted. Calls follow the shape of the dose curve; as a rule, active = well fitted inhibition curve with a large enough effect; inconclusive = small, poorly fitted or top-dose-only effect; inactive = flat fitted curve, though single readings scatter. Many of the other results were omitted from the sample, so actives are more common in it than they were.
Potency is read from the fitted curve at half-maximal effect.

This experiment can be described thus: qHTS for Inhibitors of human tyrosyl-DNA phosphodiesterase 1 (TDP1): qHTS in cells in presence of CPT. Also: nearly all actives have a fitted effect of over 55% in size. As to conditions: chicken DT40 Tdp1-/-;hTDP1 cells + 20 nM CPT, ATP luminescence, 48 h; series mostly up to 46.2 µM. Summed up: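 Chicken DT40 Tdp1-/- cells stably complemented with human TDP1 were seeded at 400 cells/well in medium containing 20 nM camptothecin, exposed to pin-transferred compounds, and grown at 37 °C for at least 48 hr. Viability was read as ATP luminescence.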
Background: In qHTS, concentration-response curves come from the screen itself.
Regarding `O=C1c2oc3ccccc3c(=O)c2C(c2cccc(O)c2)N1c1ccccn1` (stereo unspecified), the Potency was 20.6 µM (active).
With `NNC(=O)c1nnn(-c2nonc2N)c1CN1CCCC1` the entry was “inactive”; with `CCNC(=S)Nc1cccc(Cl)c1C`, “inactive”.
With `Cc1ccc(NC(=O)COC(=O)C2C3CC4OC(=O)C2C4C3)cc1Cl` (stereo unspecified), the Potency entry was “inactive”.
With `Nc1ncnc2c1ncn2[C@@H]1O[C@H](C(=O)NS(=O)(=O)c2c(Cl)nc3sccn23)[C@@H](O)[C@H]1O`, the Potency result is “inactive”.
As for `Cc1cccc(S(=O)(=O)N(C)C[C@@H]2OCc3cnnn3CCCC(=O)N([C@H](C)CO)C[C@@H]2C)c1`, the Potency entry is “inactive”.
For `Cc1nc(-c2ccccc2)sc1C(=O)/C=C/c1ccccc1`, the Potency is 23.1 µM (active).
`O=C(COC(=O)c1cc(=O)[nH]c2ccccc12)NCc1cccc(Cl)c1`: the Potency entry is “inactive”.
For the compound `COc1cccc(NC(=O)C2(C)CCN2Cc2ccccc2Cl)c1` (stereo unspecified), the Potency was 25.9 µM (active).
As for `Cc1ccc(C(CNC(=O)Nc2cccc(C)c2)N2CCN(C)CC2)cc1` (stereo unspecified), the Potency result is “inactive”.
As for `COCCCN(C(=O)CSCc1ccc(C)cc1)c1c(N)n(Cc2ccccc2)c(=O)[nH]c1=O`, the Potency entry is “inactive”.
With `Cc1cc(C(=O)OCC(=O)NCc2ccco2)c(C)n1-c1ccccc1` the figure was 2.31 µM (active); with `O=C(O)c1cc2c(cc1NC(=O)c1c(F)cccc1Cl)OCCCO2`, “inactive”; with `COC(=O)[C@@H]1C[C@H]2CC[C@H](O)C[C@H]2N1Cc1ccc(N2CCN(C)CC2)cc1`, “inactive”.
Regarding `CCN(CC)CCn1c(/N=C/c2cc(Br)ccc2O)nc2ccccc21`, the Potency entry was “inactive”.
For the compound `Cc1ccc(OCCNC(=O)CN2C(=O)NC3(CCCC3)C2=O)cc1`, the Potency entry is “inactive”.
Consider `Cc1ccc(C(=O)NNc2ncnc3ccccc23)cc1`, for which the Potency entry was “inactive”.
With `Cc1cc(Nc2ccc(C(=O)N3CCCCC3)cc2)c2cccc(C)c2n1`, the Potency entry was “inactive”.
The value for `CCN(C(=O)c1cc([N+](=O)[O-])ccc1NCc1cccnc1)c1ccccc1` was “inactive”.
For `Clc1ccc(Nc2ccc3ccccc3n2)cc1`, the Potency result is “inactive”.
In the case of `O=C(Nc1ccccc1Cl)Nc1cccc2cccnc12`, the Potency result was “inactive”.
With `Cc1nn(C)c(C)c1C(C)NC(=O)c1ccc(OC2CCN(Cc3ccccn3)CC2)cc1` (stereo unspecified), the Potency result was “inactive”.
For the compound `Cc1cc(C)cc(NC(=O)N(C)Cc2ccccc2)c1`, the Potency entry is “inactive”.
In the case of `O=C(CCl)Nc1cccc(CP(=O)(c2ccccc2)c2ccccc2)c1`, the Potency is 3.26 µM (active).
In the case of `O=C1OCCC1=COCCCCOC=C1CCOC1=O`, the Potency entry was “inactive”.
Take `Cc1[nH]n(-c2cccc(Cl)c2)c(=O)c1-c1ccc(Cl)cc1`: the Potency is 16.4 µM (active).
For `CCCOc1ccccc1C1CC(=O)Nc2cc3c(cc21)OCO3` (stereo unspecified), the Potency is 2.31 µM (active).
In the case of `CC(C)CN1CCC1(C)C(=O)Nc1ccc(OC(F)F)cc1` (stereo unspecified), the Potency result is “inactive”.
With `O=C(O)CCc1cccnc1` the entry was “inactive”.
As to `Oc1ccc(N2CCN(C(=S)NCc3ccccc3)CC2)cc1`, the Potency was 11.6 µM (active).
As to `Cc1ccc(S(=O)(=O)NCC2CCC(C(=O)N3CCOCC3)CC2)cc1` (stereo unspecified), the Potency entry is “inactive”.
Take `Cc1ccc2c(CC(=O)NCc3cccs3)coc2c1`: the Potency result is “inactive”.
Turning to `Nc1c(-c2cccc(Cl)c2)cnn1-c1cccc([N+](=O)[O-])c1`, the Potency result is “inactive”.
With `Cc1cccc(CSc2nnc(C)c(=O)n2N)c1` the entry was “inactive”; with `CC(Oc1cccc(Cl)c1)C(=O)NC1CC(C)(C)NC(C)(C)C1` (stereo unspecified), “inactive”; with `Cc1ccc(-n2nc(C)c(C(=O)O)c2-n2cccc2)cc1`, “inactive”.
`CCOC(=O)c1oc2ccc(S(=O)(=O)n3nc(-c4ccccc4OC)cc3N)cc2c1C`: the Potency is 18.4 µM (active).
The value for `CC(=O)c1sc(N/N=C\c2ccc(C)cc2)nc1C` was “inactive”.
Take `O=C(OCC(=O)N1CCc2ccccc21)c1ccc([N+](=O)[O-])cc1`: the Potency was 20.6 µM (active).
With `COc1ccc2cc(S(=O)(=O)Nc3ccccn3)ccc2c1` the entry was “inactive”.
Regarding `CCCNC(=O)CCC(=O)N1Cc2ccccc2Oc2ncccc21`, the Potency entry was “inactive”.
Consider `O=C(NC1CC1)C1CCCN(C(=O)NC2CCCCC2)C1` (stereo unspecified), for which the Potency entry is “inactive”.
The value for `CN1CN(C)c2ccc([N+](=O)[O-])c3cccc1c23` was “inactive”.
Turning to `O=C(NC1CCN(Cc2ccccc2)CC1)c1c(F)cccc1F`, the Potency result is “inactive”.
For the compound `CCOCCCNC(=O)C(NC(=O)CNC(=O)c1ccccc1)c1ccc(OC)cc1` (stereo unspecified), the Potency entry is “inactive”.
Turning to `CS(=O)(=O)Nc1ccccc1N=C(c1ccccc1)c1ccccc1`, the Potency entry is “inactive”.
In the case of `OCC[C@H]1C[C@H](O)[C@@H](O)[C@]2(CCCCO2)O1`, the Potency entry was “inactive”.
With `CS(=O)(=O)Nc1ccccc1C(=O)OCC(=O)NC1CC1` the entry was “inactive”; with `CC(C)N(C(=O)Cn1cc(SCC(=O)N2CCCC2)c2ccccc21)C(C)C`, “inactive”.
For the compound `O=C(CN(C(=O)c1nsc(Cl)c1Cl)c1cccc(F)c1)NC1CCCC1`, the Potency entry was “inactive”.
With `CC(=O)O[C@]1(C(C)=O)CC[C@H]2[C@@H]3CCC4=CC(=O)CC[C@]4(C)[C@@]3(F)[C@@H](O)C[C@@]21C`, the Potency result is “inactive”.
Turning to `O=C(NCc1cccnc1)c1ccccc1NC(=O)c1c(F)cccc1F`, the Potency entry is “inactive”.
For the compound `CCCCCNC(=O)C(c1ccc(OC)cc1)n1c(=O)c(-c2ccccc2)nc2ccccc21` (stereo unspecified), the Potency is 23.1 µM (active).
With `O=C1CCCCC1C(=O)c1ccccc1` (stereo unspecified) the entry was “inactive”; with `Cn1c(=N)n(CC(O)c2cccs2)c2ccccc21` (stereo unspecified), “inactive”; with `C=CCN(CC=C)S(=O)(=O)c1ccc(C(=O)Nc2nc3c(s2)CCc2ccccc2-3)cc1`, 16.4 µM (active).
With `CN1CCN(CC(=O)Nc2cccc([N+](=O)[O-])c2)CC1`, the Potency entry is “inactive”.
With `CCCCSc1[nH]c(=O)c(C(=O)OCC)cc1C#N`, the Potency result is “inactive”.
As to `O=C(O)CCn1c(SCc2cc(=O)n3ccccc3n2)nc2ccsc2c1=O`, the Potency result is “inactive”.
On to `O=C(COC(=O)c1ccncc1)c1ccccc1`, for which the Potency result is “inactive”.
The value for `CC(=O)c1c(C)[nH]c(C(=O)OCC(=O)Nc2cc(S(=O)(=O)N3CCCCC3)ccc2C)c1C` was “inactive”; that for `O=C(OCc1ccccc1)c1ccc(O)cc1` was “inactive”.
As for `COc1cccc(-n2c(=O)c3c(C)c(C(=O)N(C)C)sc3n(CC(=O)NCCc3ccc(OC)c(OC)c3)c2=O)c1`, the Potency result was “inactive”.
Consider `Cc1ccc(/C=C(\C#N)C(=O)Nc2cccc3ncccc23)o1`, for which the Potency is 16.4 µM (active).
Regarding `CC(C)C12CN3CC(C(C)C)(CN(C1)C3c1ccc(OCc3ccccc3)cc1)C2=O` (stereo unspecified), the Potency result was “inactive”.
For `Oc1ccc(N=Cc2c(O)ccc3ccccc23)cc1`, the Potency result was “inactive”.
